Holding throughout (test): DAPPL (digital affinity profiling via proximity ligation, sequencing); 10 mM Tris-HCl pH 7.5, 50 mM NaCl, 1 mM DTT, 4% glycerol, room temperature, 30 min; GST-TFs on glutathione beads, 16-mer random dsDNA library, 0.1% formaldehyde crosslink after washing; high values mean tight binding
For one experiment, the target named is T1, FEV (Homo sapiens, UniProt Q99581 1-238).
T1 sequence: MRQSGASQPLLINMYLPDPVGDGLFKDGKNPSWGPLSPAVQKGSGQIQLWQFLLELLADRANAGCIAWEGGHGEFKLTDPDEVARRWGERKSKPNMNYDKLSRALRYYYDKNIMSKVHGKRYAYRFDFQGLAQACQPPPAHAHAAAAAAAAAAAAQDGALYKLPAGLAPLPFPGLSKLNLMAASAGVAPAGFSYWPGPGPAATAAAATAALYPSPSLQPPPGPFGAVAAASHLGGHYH
The settings on record: protein: recombinant; tags: N-terminal GST; dsDNA, one strand shown. A digest of the protocol:
(§1)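 Human transcription factors were made in yeast as GST fusions, captured on glutathione beads and barcoded with DNA. With a tag-only sample included, the pool was incubated with 200 nmole of a random double-stranded 16-mer DNA library in Tris/NaCl/DTT/glycerol buffer at room temperature for 30 min, then crosslinked with 0.1% formaldehyde after washing, ligated by proximity, amplified and sequenced. For binding signal, each hexamer's read frequency for a factor is divided by its frequency for the tag-only sample.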

For a further experiment, the target named is ETV5 (Homo sapiens, UniProt P41161 1-510). Particulars: protein: recombinant; tags: N-terminal GST; dsDNA, one strand shown. In a few lines:
as §1

In another experiment the target is HSF1 (Homo sapiens, UniProt Q00613 1-529). Particulars: protein: recombinant; tags: N-terminal GST; chain copies: 3; dsDNA, one strand shown. A digest of the protocol: as §1
In a further experiment the target is T2, SPIC (Homo sapiens, UniProt Q8N5J4 1-248).
T2 sequence: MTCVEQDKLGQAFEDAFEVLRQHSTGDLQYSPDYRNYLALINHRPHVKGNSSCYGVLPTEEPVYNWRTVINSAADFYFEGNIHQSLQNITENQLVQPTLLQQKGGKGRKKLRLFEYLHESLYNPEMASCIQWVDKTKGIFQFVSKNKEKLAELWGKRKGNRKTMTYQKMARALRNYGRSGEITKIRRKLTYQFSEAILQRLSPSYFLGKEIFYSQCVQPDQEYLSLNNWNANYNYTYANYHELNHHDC
The settings on record: protein: recombinant; tags: N-terminal GST; dsDNA, one strand shown. A digest of the protocol:
as §1

A further experiment deals with ELF4 (Homo sapiens, UniProt Q99607 1-663). Particulars: protein: recombinant; tags: N-terminal GST; dsDNA, one strand shown. A digest of the protocol: as §1
In a further experiment the target is T3, ELK4 (Homo sapiens, UniProt P28324-2 1-405).
T3 sequence: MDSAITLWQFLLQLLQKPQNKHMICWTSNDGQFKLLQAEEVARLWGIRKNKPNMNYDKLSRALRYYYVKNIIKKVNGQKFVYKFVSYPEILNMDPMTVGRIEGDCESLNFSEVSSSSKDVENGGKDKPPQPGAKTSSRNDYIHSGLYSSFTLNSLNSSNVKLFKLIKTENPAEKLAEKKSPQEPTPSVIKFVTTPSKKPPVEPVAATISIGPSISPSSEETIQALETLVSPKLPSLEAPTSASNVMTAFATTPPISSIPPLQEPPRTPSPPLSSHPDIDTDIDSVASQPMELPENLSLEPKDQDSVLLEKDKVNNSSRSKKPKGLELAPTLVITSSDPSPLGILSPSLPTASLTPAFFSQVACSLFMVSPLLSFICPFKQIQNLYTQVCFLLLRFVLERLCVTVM
Particulars: protein: recombinant; tags: N-terminal GST; dsDNA, one strand shown. In a few lines: as §1

In a further experiment the target is T4, ETV2 (Homo sapiens, UniProt O00321 1-342).
T4 sequence: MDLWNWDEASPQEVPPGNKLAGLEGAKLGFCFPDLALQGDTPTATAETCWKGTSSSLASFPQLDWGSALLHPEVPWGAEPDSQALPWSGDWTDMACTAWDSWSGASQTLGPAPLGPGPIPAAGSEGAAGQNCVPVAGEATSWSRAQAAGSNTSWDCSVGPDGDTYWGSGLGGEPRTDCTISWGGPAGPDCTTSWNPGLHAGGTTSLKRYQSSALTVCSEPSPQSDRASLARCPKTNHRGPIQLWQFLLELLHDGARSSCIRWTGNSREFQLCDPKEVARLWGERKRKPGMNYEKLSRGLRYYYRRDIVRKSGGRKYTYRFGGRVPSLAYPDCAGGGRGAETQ
The settings on record: protein: recombinant; tags: N-terminal GST; dsDNA, one strand shown. A digest of the protocol: as §1

A further experiment has as its target T5, ELF3 (Homo sapiens, UniProt P78545 1-371).
T5 sequence: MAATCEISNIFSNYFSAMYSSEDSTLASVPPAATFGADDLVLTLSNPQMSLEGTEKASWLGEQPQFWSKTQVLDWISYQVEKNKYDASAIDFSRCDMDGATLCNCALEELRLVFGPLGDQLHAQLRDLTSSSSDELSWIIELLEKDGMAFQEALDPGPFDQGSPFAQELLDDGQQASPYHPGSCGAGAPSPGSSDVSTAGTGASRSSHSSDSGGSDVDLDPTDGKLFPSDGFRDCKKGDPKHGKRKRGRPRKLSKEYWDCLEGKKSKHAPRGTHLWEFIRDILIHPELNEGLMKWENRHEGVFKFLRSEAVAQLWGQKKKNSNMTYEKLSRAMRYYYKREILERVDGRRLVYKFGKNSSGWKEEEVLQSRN
The settings on record: protein: recombinant; tags: N-terminal GST; dsDNA, one strand shown. In a few lines: as §1

A further experiment concerns the target CRX (Homo sapiens, UniProt O43186 1-299). Particulars: protein: recombinant; tags: N-terminal GST; dsDNA, one strand shown. A digest of the protocol:
as §1

A further experiment deals with ETV1 (Homo sapiens, UniProt P50549 1-477). The settings on record: protein: recombinant; tags: N-terminal GST; dsDNA, one strand shown. In a few lines:
as §1

The next experiment concerns the target T6, ERF (Homo sapiens, UniProt P50548 1-548).
T6 sequence: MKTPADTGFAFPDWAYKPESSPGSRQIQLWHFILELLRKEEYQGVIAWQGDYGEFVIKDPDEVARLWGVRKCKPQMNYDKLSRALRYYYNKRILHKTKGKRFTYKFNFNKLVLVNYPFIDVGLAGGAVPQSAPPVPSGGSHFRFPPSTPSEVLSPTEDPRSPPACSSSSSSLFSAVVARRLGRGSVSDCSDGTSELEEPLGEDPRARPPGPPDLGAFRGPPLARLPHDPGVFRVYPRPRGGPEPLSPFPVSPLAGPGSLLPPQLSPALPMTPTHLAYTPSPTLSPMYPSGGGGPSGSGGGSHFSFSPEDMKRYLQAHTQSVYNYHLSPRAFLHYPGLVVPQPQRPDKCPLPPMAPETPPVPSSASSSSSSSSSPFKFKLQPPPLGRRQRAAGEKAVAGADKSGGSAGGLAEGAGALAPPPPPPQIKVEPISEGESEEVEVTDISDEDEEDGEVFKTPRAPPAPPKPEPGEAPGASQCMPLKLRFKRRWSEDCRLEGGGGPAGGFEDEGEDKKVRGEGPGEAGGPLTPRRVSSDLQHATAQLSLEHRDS
Particulars: protein: recombinant; tags: N-terminal GST; dsDNA, one strand shown. A digest of the protocol: as §1

Another experiment deals with T7, ETV3L (Homo sapiens, UniProt Q6ZN32 1-361).
T7 sequence: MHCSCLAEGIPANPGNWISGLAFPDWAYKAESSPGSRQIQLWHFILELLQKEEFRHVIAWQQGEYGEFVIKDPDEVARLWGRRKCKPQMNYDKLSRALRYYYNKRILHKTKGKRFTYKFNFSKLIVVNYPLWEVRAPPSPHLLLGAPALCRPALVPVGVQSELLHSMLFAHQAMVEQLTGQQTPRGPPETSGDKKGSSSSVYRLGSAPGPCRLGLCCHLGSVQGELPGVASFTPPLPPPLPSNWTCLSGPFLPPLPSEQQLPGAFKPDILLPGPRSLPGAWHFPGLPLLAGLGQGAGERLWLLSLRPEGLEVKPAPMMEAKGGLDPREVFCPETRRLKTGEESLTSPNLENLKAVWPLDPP
The settings on record: protein: recombinant; tags: N-terminal GST; dsDNA, one strand shown. A digest of the protocol:
as §1

In a further experiment the target is T8, ETS2 (Homo sapiens, UniProt P15036 1-469).
T8 sequence: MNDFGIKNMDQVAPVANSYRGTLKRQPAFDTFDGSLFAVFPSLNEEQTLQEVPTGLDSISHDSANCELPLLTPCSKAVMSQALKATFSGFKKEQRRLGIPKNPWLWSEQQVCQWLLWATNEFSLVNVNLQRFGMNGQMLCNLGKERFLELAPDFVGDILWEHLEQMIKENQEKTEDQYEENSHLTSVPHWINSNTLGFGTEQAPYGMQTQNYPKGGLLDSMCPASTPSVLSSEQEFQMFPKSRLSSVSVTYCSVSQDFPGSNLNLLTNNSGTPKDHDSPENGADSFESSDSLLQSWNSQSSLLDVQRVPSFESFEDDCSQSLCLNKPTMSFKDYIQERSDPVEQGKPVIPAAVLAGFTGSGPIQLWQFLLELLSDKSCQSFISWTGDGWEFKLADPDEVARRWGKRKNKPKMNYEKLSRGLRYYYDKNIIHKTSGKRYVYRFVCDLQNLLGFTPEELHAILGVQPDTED
Particulars: protein: recombinant; tags: N-terminal GST; dsDNA, one strand shown. In a few lines: as §1

The target of another experiment is T9, SPDEF (Homo sapiens, UniProt O95238 1-335).
T9 sequence: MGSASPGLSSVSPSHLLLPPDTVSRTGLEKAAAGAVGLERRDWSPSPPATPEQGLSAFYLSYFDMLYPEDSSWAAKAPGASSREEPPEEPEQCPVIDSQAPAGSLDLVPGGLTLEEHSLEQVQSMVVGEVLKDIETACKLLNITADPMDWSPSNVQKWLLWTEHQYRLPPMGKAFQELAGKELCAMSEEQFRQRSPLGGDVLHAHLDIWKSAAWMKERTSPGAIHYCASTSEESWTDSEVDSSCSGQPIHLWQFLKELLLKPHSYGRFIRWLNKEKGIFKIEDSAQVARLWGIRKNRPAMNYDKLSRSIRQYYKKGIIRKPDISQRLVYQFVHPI
Particulars: protein: recombinant; tags: N-terminal GST; dsDNA, one strand shown. In a few lines: as §1

The next experiment concerns the target T10, ETV7 (Homo sapiens, UniProt Q9Y603 1-341).
T10 sequence: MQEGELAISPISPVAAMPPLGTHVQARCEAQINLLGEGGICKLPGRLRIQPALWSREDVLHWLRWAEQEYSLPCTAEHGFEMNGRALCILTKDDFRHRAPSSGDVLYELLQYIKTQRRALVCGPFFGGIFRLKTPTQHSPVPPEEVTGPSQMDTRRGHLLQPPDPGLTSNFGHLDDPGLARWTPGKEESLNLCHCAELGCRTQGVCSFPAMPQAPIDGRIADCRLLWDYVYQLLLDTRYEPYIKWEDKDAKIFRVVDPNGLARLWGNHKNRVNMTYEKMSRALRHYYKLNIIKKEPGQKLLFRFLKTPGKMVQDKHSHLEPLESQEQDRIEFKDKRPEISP
The settings on record: protein: recombinant; tags: N-terminal GST; dsDNA, one strand shown. In a few lines:
as §1

A further experiment concerns the target T11, ELF5 (Homo sapiens, UniProt Q9UKW6-2 1-255).
T11 sequence: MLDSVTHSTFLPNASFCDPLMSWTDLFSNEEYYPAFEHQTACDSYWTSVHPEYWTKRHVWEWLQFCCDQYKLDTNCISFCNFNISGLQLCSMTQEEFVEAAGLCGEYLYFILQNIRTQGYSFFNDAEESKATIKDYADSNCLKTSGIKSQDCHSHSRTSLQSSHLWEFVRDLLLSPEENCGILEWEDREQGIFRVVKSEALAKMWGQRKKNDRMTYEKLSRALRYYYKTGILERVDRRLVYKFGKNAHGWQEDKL
The settings on record: protein: recombinant; tags: N-terminal GST; dsDNA, one strand shown. A digest of the protocol: as §1

Another experiment concerns the target T12, ETV3 (Homo sapiens, UniProt P41162-2 1-143).
T12 sequence: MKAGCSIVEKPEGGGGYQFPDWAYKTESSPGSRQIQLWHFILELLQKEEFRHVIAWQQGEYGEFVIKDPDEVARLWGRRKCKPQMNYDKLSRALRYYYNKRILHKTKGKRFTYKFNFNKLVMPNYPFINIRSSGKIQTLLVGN
The settings on record: protein: recombinant; tags: N-terminal GST; dsDNA, one strand shown. A digest of the protocol:
as §1

The next experiment deals with ETV6 (Homo sapiens, UniProt P41212 1-452). Particulars: protein: recombinant; tags: N-terminal GST; dsDNA, one strand shown. In a few lines: as §1

The source of these data is PMC7862700, “An all-to-all approach to the identification of sequence-specific readers for epigenetic DNA modifications on cytosine”.

Chain of ETV6 (P41212 whole entry): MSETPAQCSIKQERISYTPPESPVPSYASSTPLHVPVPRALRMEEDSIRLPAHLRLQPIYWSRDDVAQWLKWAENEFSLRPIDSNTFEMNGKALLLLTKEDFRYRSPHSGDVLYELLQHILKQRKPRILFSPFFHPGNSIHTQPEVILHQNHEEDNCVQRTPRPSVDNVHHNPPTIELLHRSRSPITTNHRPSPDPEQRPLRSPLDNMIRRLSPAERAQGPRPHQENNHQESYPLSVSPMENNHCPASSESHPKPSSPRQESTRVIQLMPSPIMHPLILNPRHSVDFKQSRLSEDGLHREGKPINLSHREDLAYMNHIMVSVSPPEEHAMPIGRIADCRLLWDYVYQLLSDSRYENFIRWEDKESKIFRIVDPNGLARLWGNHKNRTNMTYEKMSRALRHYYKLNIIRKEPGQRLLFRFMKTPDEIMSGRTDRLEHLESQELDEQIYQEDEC
Chain of HSF1 (Q00613 whole entry): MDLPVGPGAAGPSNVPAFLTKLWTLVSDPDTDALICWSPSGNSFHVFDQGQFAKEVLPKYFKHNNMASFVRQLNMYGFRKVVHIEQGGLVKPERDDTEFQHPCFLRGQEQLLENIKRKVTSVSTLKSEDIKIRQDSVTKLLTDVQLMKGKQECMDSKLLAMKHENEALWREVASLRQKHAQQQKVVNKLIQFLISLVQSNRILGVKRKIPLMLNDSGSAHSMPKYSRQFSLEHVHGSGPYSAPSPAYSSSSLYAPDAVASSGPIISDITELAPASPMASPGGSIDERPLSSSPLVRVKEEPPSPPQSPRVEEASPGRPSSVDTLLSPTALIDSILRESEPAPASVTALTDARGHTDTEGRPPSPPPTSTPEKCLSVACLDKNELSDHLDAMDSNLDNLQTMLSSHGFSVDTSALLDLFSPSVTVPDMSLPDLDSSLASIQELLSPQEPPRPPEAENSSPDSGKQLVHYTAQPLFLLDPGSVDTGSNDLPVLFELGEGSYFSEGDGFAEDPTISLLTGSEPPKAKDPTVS
Chain of CRX (O43186 whole entry): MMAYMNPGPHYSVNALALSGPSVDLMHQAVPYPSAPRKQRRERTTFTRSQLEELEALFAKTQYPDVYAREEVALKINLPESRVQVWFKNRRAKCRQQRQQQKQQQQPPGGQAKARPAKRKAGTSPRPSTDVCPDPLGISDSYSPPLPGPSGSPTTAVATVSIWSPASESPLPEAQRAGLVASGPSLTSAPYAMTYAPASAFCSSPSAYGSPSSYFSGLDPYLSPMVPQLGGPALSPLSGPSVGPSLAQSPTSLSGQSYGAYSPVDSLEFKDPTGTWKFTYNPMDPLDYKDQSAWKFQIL
Chain of ETV1 (P50549 whole entry): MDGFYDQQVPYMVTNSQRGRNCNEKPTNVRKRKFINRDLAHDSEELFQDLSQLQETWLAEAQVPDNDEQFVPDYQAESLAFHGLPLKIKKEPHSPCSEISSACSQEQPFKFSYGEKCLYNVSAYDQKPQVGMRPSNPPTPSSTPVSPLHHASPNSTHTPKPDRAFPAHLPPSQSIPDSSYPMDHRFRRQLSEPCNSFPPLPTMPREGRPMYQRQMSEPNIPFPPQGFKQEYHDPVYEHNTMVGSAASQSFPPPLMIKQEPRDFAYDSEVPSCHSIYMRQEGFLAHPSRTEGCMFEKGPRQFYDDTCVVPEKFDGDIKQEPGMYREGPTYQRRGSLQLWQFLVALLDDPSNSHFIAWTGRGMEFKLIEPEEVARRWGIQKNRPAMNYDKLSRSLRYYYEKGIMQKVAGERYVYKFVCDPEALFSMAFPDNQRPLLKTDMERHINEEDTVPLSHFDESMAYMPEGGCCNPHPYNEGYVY
Chain of ELF4 (Q99607 whole entry): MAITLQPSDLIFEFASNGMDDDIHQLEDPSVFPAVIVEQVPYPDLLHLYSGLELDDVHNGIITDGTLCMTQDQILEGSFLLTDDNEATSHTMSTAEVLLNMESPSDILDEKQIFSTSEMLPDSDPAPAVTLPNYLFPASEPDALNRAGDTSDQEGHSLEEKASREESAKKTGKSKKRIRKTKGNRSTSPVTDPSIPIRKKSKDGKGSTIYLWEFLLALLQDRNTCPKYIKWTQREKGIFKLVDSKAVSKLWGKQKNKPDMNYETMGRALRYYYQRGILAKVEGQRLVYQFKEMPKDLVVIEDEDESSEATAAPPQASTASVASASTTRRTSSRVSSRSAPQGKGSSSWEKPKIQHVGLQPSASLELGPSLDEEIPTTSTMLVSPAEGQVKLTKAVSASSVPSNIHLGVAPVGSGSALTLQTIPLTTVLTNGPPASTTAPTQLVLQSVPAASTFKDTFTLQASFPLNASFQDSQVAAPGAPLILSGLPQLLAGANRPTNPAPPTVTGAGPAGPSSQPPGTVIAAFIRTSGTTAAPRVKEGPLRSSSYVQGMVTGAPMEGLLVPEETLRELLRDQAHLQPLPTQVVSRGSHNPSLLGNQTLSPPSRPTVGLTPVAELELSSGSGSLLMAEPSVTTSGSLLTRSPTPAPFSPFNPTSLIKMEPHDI
Chain of ETV5 (P41161 whole entry): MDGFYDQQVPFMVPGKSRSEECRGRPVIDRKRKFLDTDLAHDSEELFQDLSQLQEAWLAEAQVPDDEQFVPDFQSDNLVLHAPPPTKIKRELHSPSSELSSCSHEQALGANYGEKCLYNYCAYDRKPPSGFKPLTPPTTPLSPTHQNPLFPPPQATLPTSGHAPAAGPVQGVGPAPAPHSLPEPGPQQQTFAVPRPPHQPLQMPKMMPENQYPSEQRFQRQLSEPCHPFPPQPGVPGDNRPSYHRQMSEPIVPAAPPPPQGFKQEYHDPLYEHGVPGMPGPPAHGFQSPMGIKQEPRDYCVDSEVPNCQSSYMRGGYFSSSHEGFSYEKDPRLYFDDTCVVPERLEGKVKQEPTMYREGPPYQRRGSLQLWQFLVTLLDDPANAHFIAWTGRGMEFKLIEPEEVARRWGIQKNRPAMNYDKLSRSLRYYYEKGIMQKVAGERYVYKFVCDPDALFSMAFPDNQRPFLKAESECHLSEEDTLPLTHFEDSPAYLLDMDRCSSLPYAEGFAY

Take GCCTTA: the binding signal was 1.11 fold enrichment (6-mer frequency, TF over GST control) with FEV; 1.13 fold enrichment (6-mer frequency, TF over GST control) with ETV5; 1.3 fold enrichment (6-mer frequency, TF over GST control) with HSF1; 1.07 fold enrichment (6-mer frequency, TF over GST control) in the experiment with SPIC; 1.3 fold enrichment (6-mer frequency, TF over GST control) in the experiment with ELF4; 1.1 fold enrichment (6-mer frequency, TF over GST control) with ELK4. For the same sequence, the binding signal in the experiment with ETV2 is 1.1 fold enrichment (6-mer frequency, TF over GST control); with ELF3 it was 1.24 fold enrichment (6-mer frequency, TF over GST control); with CRX, 1.64 fold enrichment (6-mer frequency, TF over GST control); with ETV1, 1.14 fold enrichment (6-mer frequency, TF over GST control); with ERF, 1.15 fold enrichment (6-mer frequency, TF over GST control); with ETV3L, 1.04 fold enrichment (6-mer frequency, TF over GST control). Also, the binding signal with ETS2 was 1.15 fold enrichment (6-mer frequency, TF over GST control); with SPDEF, 1.12 fold enrichment (6-mer frequency, TF over GST control); in the experiment with ETV7 it was 1.18 fold enrichment (6-mer frequency, TF over GST control); in the experiment with ELF5, 1.14 fold enrichment (6-mer frequency, TF over GST control); with ETV3 it was 1.08 fold enrichment (6-mer frequency, TF over GST control); in the experiment with ETV6, 1.07 fold enrichment (6-mer frequency, TF over GST control).
